# Results taken from the supplement of paper PMC8728848.
# Shown is part of a subset that was picked to be rich in the strongest signals.
# What was measured:
# Test in all cases: glycan array binding signal (z-score within array); higher = stronger binding
# Conditions in all cases: glycan notation: IUPAC condensed, linker removed
# [1] = biological target: Fuc(a1-2)Gal(b1-3)GalNAc
# Procedure, shortened: (§1)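 Arrays were curated from the Consortium for Functional Glycomics database, 3228 in total, and kept only where the protein sequence was available. Binding is expressed as a within-array Z-score. This score was averaged across arrays of the same protein sequence at different concentrations or buffers and across linkers, and negative values can be read as non-binding.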
# [2] = biological target: Fuc(a1-2)Gal(b1-3)GlcNAc(b1-3)[Fuc(a1-3)[Gal(b1-4)]GlcNAc(b1-6)]Gal(b1-4)Glc
# Procedure, shortened: as §1
# [3] = biological target: Fuc(a1-2)Gal(b1-3)[Fuc(a1-4)]GlcNAc(b1-2)Man(a1-3)[Fuc(a1-2)Gal(b1-3)[Fuc(a1-4)]GlcNAc(b1-2)Man(a1-6)]Man(b1-4)GlcNAc(b1-4)GlcNAc
# Procedure, shortened: as §1
# [4] = biological target: Fuc(a1-2)Gal(b1-3)[Fuc(a1-4)]GlcNAc(b1-3)[Gal(b1-4)GlcNAc(b1-6)]Gal(b1-4)Glc
# Procedure, shortened: as §1
# [5] = biological target: Fuc(a1-2)Gal(b1-4)Glc
# Procedure, shortened: as §1
# [6] = biological target: Fuc(a1-2)Gal(b1-4)[Fuc(a1-3)]GlcNAc(b1-2)Man(a1-3)[Fuc(a1-2)Gal(b1-4)[Fuc(a1-3)]GlcNAc(b1-2)Man(a1-6)]Man(b1-4)GlcNAc(b1-4)GlcNAc
# Procedure, shortened: as §1
# [7] = biological target: Fuc(a1-2)[Gal(a1-3)]Gal(b1-4)GlcNAc
# Procedure, shortened: as §1
# [8] = biological target: Fuc(a1-2)[GalNAc(a1-3)]Gal(b1-3)GlcNAc(b1-2)Man(a1-3)[Fuc(a1-2)[GalNAc(a1-3)]Gal(b1-3)GlcNAc(b1-2)Man(a1-6)]Man(b1-4)GlcNAc(b1-4)GlcNAc
# Procedure, shortened: as §1
# [9] = biological target: Fuc(a1-2)[GalNAc(a1-3)]Gal(b1-4)GlcNAc(b1-3)Gal(b1-4)GlcNAc
# Procedure, shortened: as §1
# [10] = biological target: Fuc(a1-2)[GalNAc(a1-4)]Gal(b1-4)GlcNAc
# Procedure, shortened: as §1
# [11] = biological target: Fuc(a1-3)[Gal(b1-4)]GlcNAc(b1-3)GalNAc
# Procedure, shortened: as §1
# [12] = biological target: Gal(a1-3)Gal(b1-4)GlcNAc
# Procedure, shortened: as §1
# [13] = biological target: Gal(a1-3)Gal(b1-4)[Fuc(a1-3)]GlcNAc(b1-2)Man(a1-3)[Gal(a1-3)Gal(b1-4)[Fuc(a1-3)]GlcNAc(b1-2)Man(a1-6)]Man(b1-4)GlcNAc(b1-4)GlcNAc
# Procedure, shortened: as §1
# [14] = biological target: Gal(a1-3)GalNAc
# Procedure, shortened: as §1
# [15] = biological target: Gal(a1-4)Gal(b1-3)GlcNAc(b1-2)Man(a1-3)[Gal(a1-4)Gal(b1-3)GlcNAc(b1-2)Man(a1-6)]Man(b1-4)GlcNAc(b1-4)GlcNAc
# Procedure, shortened: as §1
# [16] = biological target: Gal(b1-3)GlcNAc(b1-2)Man(a1-3)[Gal(b1-3)GlcNAc(b1-2)Man(a1-6)]Man(b1-4)GlcNAc(b1-4)GlcNAc
# Procedure, shortened: as §1
# [17] = biological target: Gal(b1-3)GlcNAc(b1-3)Gal(b1-4)GlcNAc(b1-6)[Gal(b1-3)GlcNAc(b1-3)]Gal(b1-4)Glc
# Procedure, shortened: as §1
# [18] = biological target: Gal(b1-3)[Fuc(a1-4)]GlcNAc(b1-3)Gal(b1-4)GlcNAc
# Procedure, shortened: as §1
# [19] = biological target: Gal(b1-4)Glc6S
# Procedure, shortened: as §1
# [20] = biological target: Gal(b1-4)GlcNAc(b1-3)Gal(b1-4)GlcNAc
# Procedure, shortened: as §1
# [21] = biological target: Gal(b1-4)GlcNAc(b1-3)[Gal(b1-4)GlcNAc(b1-6)]GalNAc
# Procedure, shortened: as §1
# [22] = biological target: GalNAc(b1-3)Gal(a1-6)Gal(b1-4)Glc
# Procedure, shortened: as §1
# [23] = biological target: GlcNAc(b1-2)Man(a1-3)[GlcNAc(b1-2)Man(a1-6)]Man(b1-4)GlcNAc(b1-4)GlcNAc
# Procedure, shortened: as §1
# [24] = biological target: GlcNAc(b1-3)Man
# Procedure, shortened: as §1
# [25] = biological target: Kdn(a2-3)Gal(b1-4)Glc
# Procedure, shortened: as §1
# [26] = biological target: Man(a1-2)Man(a1-3)[Man(a1-2)Man(a1-6)]Man
# Procedure, shortened: as §1
# [27] = biological target: Man(a1-3)[Man(a1-6)]Man
# Procedure, shortened: as §1
# [28] = biological target: Neu5Ac(a2-3)Gal(b1-3)GalNAc(b1-4)[Neu5Ac(a2-3)]Gal(b1-4)Glc
# Procedure, shortened: as §1
# [29] = biological target: Neu5Ac(a2-3)Gal(b1-4)Glc
# Procedure, shortened: as §1
# [30] = biological target: Neu5Ac(a2-3)Gal(b1-4)GlcNAc(b1-3)Gal(b1-4)GlcNAc
# Procedure, shortened: as §1
# [31] = biological target: Neu5Ac(a2-3)Gal(b1-4)[Fuc(a1-3)]GlcNAc(b1-3)GalNAc
# Procedure, shortened: as §1
# [32] = biological target: Neu5Ac(a2-3)Gal(b1-4)[Fuc(a1-3)]GlcNAc(b1-6)[Gal(b1-3)]GalNAc
# Procedure, shortened: as §1
# [33] = biological target: Neu5Ac(a2-3)Gal(b1-4)[Fuc(a1-3)]GlcNAc(b1-6)[Neu5Ac(a2-3)Gal(b1-3)]GalNAc
# Procedure, shortened: as §1
# [34] = biological target: Neu5Ac(a2-3)GalNAc(b1-4)GlcNAc
# Procedure, shortened: as §1
# [35] = biological target: Neu5Ac(a2-3)[Neu5Ac(a2-6)]GalNAc
# Procedure, shortened: as §1
# [36] = biological target: Neu5Ac(a2-6)Gal(b1-4)GlcNAc
# Procedure, shortened: as §1
# [37] = biological target: Neu5Ac(a2-6)Gal(b1-4)GlcNAc(b1-3)Gal(b1-4)GlcNAc(b1-3)Gal(b1-4)GlcNAc
# Procedure, shortened: as §1
# [38] = biological target: Neu5Ac(a2-8)Neu5Ac(a2-3)[GalNAc(b1-4)]Gal(b1-4)Glc
# Procedure, shortened: as §1
# [39] = biological target: Neu5Ac9Ac(a2-6)Gal(b1-4)GlcNAc
# Procedure, shortened: as §1
# [40] = biological target: Neu5Gc(a2-6)Gal(b1-4)GlcNAc
# Procedure, shortened: as §1
binder,measurement,setting,value
"SAG3 (Toxoplasma gondii), Q9BJ39 (protein) MQLWRRRAAGPASLGRQSLPLGCFFAAFGLCVLSAILGTGERGLFVAAGNSRRKITYFGTLTQKAPNWYRCSSTRAKEEVVGHVTLNKEHPDMTIECVDDGLGGEFLPLEGARSSYPRVCHIDAKDQDDCERNRGFLTDYIPGAKQYWYKIEKVEQNGEQSVLYKFTVPWILLPPAKQRYKVGCRYPNHEYCFVEVTVEPTPPMVEGKRVTCGYSESGPVNLEVDLSKNANFIEIRCGEQHHPQPSTYTLQYCSGDSVDPQKCSPQSLTNIFYDYSSSWWKGKLNGPDGATLTIPPGGFPEEDKSFLVGCSLTVDGPPFCNVKVRVAGNPRKWERGGGGHPGSGGLQPGTDGETQAGTGSSAGASSRMASVALAFLLGLLVHVAA",glycan array binding signal (z-score),[1],-0.359
same,glycan array binding signal (z-score),[2],0.235
same,glycan array binding signal (z-score),[3],6.32
same,glycan array binding signal (z-score),[4],0.4
same,glycan array binding signal (z-score),[5],-0.397
same,glycan array binding signal (z-score),[6],2.31
same,glycan array binding signal (z-score),[7],0.112
same,glycan array binding signal (z-score),[8],-0.473
same,glycan array binding signal (z-score),[9],-0.084
same,glycan array binding signal (z-score),[10],-0.046
same,glycan array binding signal (z-score),[11],2.86
same,glycan array binding signal (z-score),[12],-0.223
same,glycan array binding signal (z-score),[13],4.74
same,glycan array binding signal (z-score),[14],-0.176
same,glycan array binding signal (z-score),[15],-0.051
same,glycan array binding signal (z-score),[16],0.157
same,glycan array binding signal (z-score),[17],0.551
same,glycan array binding signal (z-score),[18],-0.077
same,glycan array binding signal (z-score),[19],-0.304
same,glycan array binding signal (z-score),[20],0.013
same,glycan array binding signal (z-score),[21],-0.475
same,glycan array binding signal (z-score),[22],-0.162
same,glycan array binding signal (z-score),[23],-0.352
same,glycan array binding signal (z-score),[24],0.13
same,glycan array binding signal (z-score),[25],0.107
same,glycan array binding signal (z-score),[26],-0.088
same,glycan array binding signal (z-score),[27],0.34
same,glycan array binding signal (z-score),[28],-0.184
same,glycan array binding signal (z-score),[29],-0.168
same,glycan array binding signal (z-score),[30],-0.053
same,glycan array binding signal (z-score),[31],16
same,glycan array binding signal (z-score),[32],3.05
same,glycan array binding signal (z-score),[33],2.02
same,glycan array binding signal (z-score),[34],-0.469
same,glycan array binding signal (z-score),[35],-0.226
same,glycan array binding signal (z-score),[36],-0.372
same,glycan array binding signal (z-score),[37],-0.049
same,glycan array binding signal (z-score),[38],2.27
same,glycan array binding signal (z-score),[39],0.292
same,glycan array binding signal (z-score),[40],-0.387
